GDH-TPI counter-1 – GDH-TPI coupled enzyme inhibition counter-screen | GDH-TPI coupled enzyme counterscreen, NADH absorbance | inhibition, % at 4.8 µM | hit rate 1.2% among 360,000 | AID 588335; in the data active = inhibition above about 30%;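 note: 0% = DMSO wells and 100% = wells lacking the enzyme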
RecA splice inh – inhibitors of M. tuberculosis RecA intein splicing | AID 2221 | cell-free RecA intein splicing, fluorescence | hit rate 0.75% among 290,000 | inhibition, % (concentration not given with the values) | P9WHJ3; in the data active = inhibition above about 30%; inconclusive = no clear call, values can overlap the other calls;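 note: 0% = vehicle wells and 100% = reference inhibitor control wells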
Mtb FBA inh – Mtb fructose-bisphosphate aldolase inhibition; inhibition, % at 1 µM; P9WQA3; purified M. tuberculosis FBA, fluorescence read-out; hit rate 2.3% among 360,000;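 note: 0% = vehicle and 100% = reference inhibitor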
Mtb betalactam – beta-lactam sensitization of Mtb H37Rv | M. tuberculosis H37Rv growth with meropenem, percent inhibition | inhibition, % at 25 µM | hit rate 0.27% among 330,000; call rule not given here;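 note: growth measured after seven days incubation then overnight dye step; 0% = bacteria only wells and 100% = bacteria with antibiotic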
Mtb UGM inh – inhibitors of M. tuberculosis UDP-galactopyranose mutase; AID 504406; hit rate 0.06% among 320,000; inhibition, % at 10 µM; P9WIQ1; purified UGM, fluorescence polarization probe displacement; in the data active = inhibition above about 10%, passing the limit was not always enough; inconclusive = no clear call, values can overlap the other calls
Target sequence (P9WIQ1 whole entry, looked up): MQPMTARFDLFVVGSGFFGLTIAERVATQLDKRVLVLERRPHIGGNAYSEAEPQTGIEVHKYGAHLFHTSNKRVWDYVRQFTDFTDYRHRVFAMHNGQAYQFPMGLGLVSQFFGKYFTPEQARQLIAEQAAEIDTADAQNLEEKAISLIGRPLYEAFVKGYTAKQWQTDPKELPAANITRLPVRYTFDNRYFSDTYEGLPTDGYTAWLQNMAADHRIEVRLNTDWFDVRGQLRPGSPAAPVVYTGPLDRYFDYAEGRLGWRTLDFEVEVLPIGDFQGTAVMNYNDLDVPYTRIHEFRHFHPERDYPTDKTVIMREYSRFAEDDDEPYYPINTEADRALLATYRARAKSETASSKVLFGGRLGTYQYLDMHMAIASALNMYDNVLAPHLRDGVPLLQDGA
Rv3671c protease – inhibits the M. tuberculosis serine protease Rv3671c; inhibition, % at 5.96 µM; hit rate 0.048% among 320,000; AID 2606; in the data active = inhibition above about 38%;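 note: extracellular domain of Rv3671c used as enzyme; 0% = enzyme with DMSO and 100% = no enzyme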
Mtb FBA confirm – confirmation of M. tuberculosis fructose-bisphosphate aldolase inhibitors | shares compounds with Mtb FBA inh | purified M. tuberculosis FBA, fluorescence read-out | inhibition, % at 1 µM | hit rate 78% among 5,600 | AID 651616;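 note: 0% = vehicle wells and 100% = reference inhibitor wells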
GDH-TPI counter-2 – GDH-TPI inhibition counter-screen for FBA inhibitors | GDH-TPI coupled enzyme counterscreen, fluorescence | inhibition, % at 1 µM | AID 652141 | hit rate 81% among 5,600 | shares compounds with Mtb FBA inh; in the data active = inhibition above about 10%
GDH-TPI DR – counter-screen for M. tuberculosis FBA inhibitors: GDH-TPI dose response | shares compounds with Mtb FBA inh | hit rate 79% among 170 | IC50, µM | GDH-TPI coupled enzyme assay, fluorescence, artifact counterscreen | AID 652145; call rule not given here
An asterisk follows results filed as active; ? = inconclusive; nt = no result given; + = active, no number. Compounds with a hit are over-represented: about 4% of the library has one in this group of screens. Cut-off read from the data, not from the text of the source, unless noted: active = inhibition above about 27%; inactive = the rest.

SMILES | GDH-TPI counter-1 | RecA splice inh | Mtb FBA inh | Mtb betalactam | Mtb UGM inh | Rv3671c protease | Mtb FBA confirm | GDH-TPI counter-2 | others
Cc1nc2c(-c3ccc(Cl)cc3)c(C)[nH]n2c(=O)c1Cc1ccccc1 | -2 | -5 | 39* | 99 | 3 | -4 | 2 | 3
CN1CCN(c2ccc(CNC(=O)c3ccc(-c4cnn(C)c4)c4ccoc34)cc2)CC1 | 1 | nt | -2 | nt | nt | nt | nt | nt
O=C(Nc1nnc(/C=C/c2ccccc2)s1)c1ccco1 | 74* | -3 | 34* | -8 | 2 | 4 | -1 | 0
CCOc1ccc(-c2cn3ccccc3n2)cc1 | 4 | 1 | 44* | 0 | -2 | 7 | 116* | 69*
CCC1OC2(C)OC(=N)C1(C#N)C(C#N)(C#N)C2c1ccccc1 (stereo not given) | 1 | -86 | 56* | -11 | 3 | -2 | 18 | -2 | GDH-TPI DR=3.3*
CNc1oc(-c2ccco2)nc1C#N | 9 | -2 | 68* | -5 | -1 | 8 | 46* | 45*
CCCCc1cc(=O)oc2cc(OCC(=O)N[C@@H](Cc3ccccc3)C(=O)O)ccc12 | 19 | 0 | 19 | 5 | 0 | 2 | nt | nt
COc1ccc(C2=NN(C(=O)c3cccs3)C(O)(C(F)(F)F)C2)cc1 (stereo not given) | 2 | 4 | 2 | 5 | 0 | 3 | nt | nt
Cc1ccc(S(=O)(=O)N/N=C\c2cc3c(cc2Br)OCO3)cc1 | 8 | 2 | 42* | 2 | 3 | -7 | 9 | -4
Cc1c(Br)c(=O)oc2c(C)c(O)ccc12 | 14 | -169 | 41* | 39 | -1 | -10 | 196* | 169*
CCOC(=O)c1[nH]c2cc3c(cc2c1NC(=O)CN1CCCC1)OCO3 | 16 | 3 | 73* | 0 | 1 | 8 | 76* | 49*
COc1ccc(-c2noc(CCCC(=O)NCC3CCCO3)n2)cc1 (stereo not given) | -12 | 0 | -4 | -11 | 3 | -3 | nt | nt
COc1cc2[nH]c(-c3cccc(F)c3)cc(=O)c2cc1OC | -4 | 1 | 28* | 32 | 1 | -1 | 82* | 64*
Cc1cc(=O)oc2cc(OCC(=O)OCC(=O)Nc3ccccc3F)ccc12 | 9 | 0 | 54* | -6 | 4 | 0 | 169* | 147*
O=C(Nc1ccc(F)cc1F)c1cc(Cl)sc1Cl | -4 | -1 | 3 | -6 | 1 | -12 | nt | nt
Cc1nc2c(C#N)c[nH]n2c(=O)c1Cc1ccccc1 | 4 | 1 | 8 | 7 | 3 | -10 | nt | nt
CCOC(=O)C1CCN(C(=O)c2cc(COc3ccc(OC)c4ccccc34)on2)CC1 | 5 | 15 | 0 | 4 | 2 | -3 | nt | nt
c1ccc(Nc2ccc(-n3ccnc3)nn2)cc1 | 5 | 3 | 69* | -4 | 0 | 5 | 127* | 140*
Cc1csc(CNc2ncnc3ccc(-c4cccc(Cl)c4)cc23)c1 | 11 | nt | 7 | 13 | 2 | -87 | nt | nt
COc1ccc(Br)cc1CNC(=O)c1ccc2c(c1)N(C)CCS2 | 4 | -1 | 50* | -3 | 1 | 0 | + | 152*
CCOCCNC(=O)c1ccc2c3c(cccc13)CC2 | 1 | -1 | 81* | 50 | -2 | 1 | 47* | 36*
COc1cc2c(cc1OC(C)=O)CCCCC2=O | 14 | nt | 0 | nt | nt | nt | nt | nt
CC(C)CN(CC(C)C)C(=O)c1cc2c(=O)n3ccccc3nc2s1 | 4 | -29 | 59* | 10 | 4 | -1 | + | 194*
CC1(C)Cc2nc(NC3CCCCC3)c(C#N)cc2CO1 | 11 | 6 | 36* | 5 | 0 | 4 | 127* | 111*
COc1cccc(NC(=O)CN(C)C(=O)c2cc(-c3ccc(C)o3)nc3ccccc23)c1 | 6 | nt | 56* | 3 | -1 | -9 | 37* | 39*
SMILES | GDH-TPI counter-1 | RecA splice inh | Mtb FBA inh | Mtb betalactam | Mtb UGM inh | Rv3671c protease | Mtb FBA confirm | GDH-TPI counter-2 | others
C=C(C)c1cccc(C(C)(C)NC(=O)N2CCN(CC)CC2)c1 | -9 | 2 | 2 | -6 | 1 | -6 | nt | nt
C/C=C(/C)C(=O)O[C@@H]1Cc2c(ccc3ccc(=O)oc23)OC1(C)C | 15 | nt | 45* | -1 | 3 | 2 | 68* | 42*
COc1ccc(CNC(=O)C23CC4CC(CC(Br)(C4)C2)C3)cc1 | 5 | 1 | 54* | 1 | 1 | 0 | 71* | 40*
CC(C)(C)c1cc(=O)n2c(C#N)c(C#N)nc2[nH]1 | 12 | -4 | 80* | -4 | 0 | -6 | 47* | 40*
CC(NC(=O)COC(=O)c1ccc[nH]c1=O)c1ccccc1 (stereo not given) | 8 | nt | -1 | -2 | -1 | 2 | nt | nt
CC1=C(C(=O)OCC2CCCO2)C(c2ccncc2)C2=C(CC(C)(C)CC2=O)N1 (stereo not given) | -1 | -74 | 38* | 34 | 2 | 1 | 59* | 58*
COc1ccc(-n2ncc(C(C)NS(=O)(=O)c3ccc(C)s3)c2C)cc1 (stereo not given) | 3 | 0 | 4 | -1 | 0 | 0 | nt | nt
Cc1ccccc1C(=O)N=c1sccn1C | -2 | 2 | 0 | -6 | 2 | 2 | nt | nt
CC(C(=O)NCCc1ccc(Cl)cc1)n1c(=O)c2cccn2c2cccnc21 (stereo not given) | 21 | -3 | 5 | 0 | 2 | -10 | nt | nt
Cc1cc(NC(=O)CN2C(=O)/C(=C/c3ccc(C(C)C)cc3)SC2=S)no1 | 5 | nt | 1 | nt | nt | nt | nt | nt
Cc1ccc(F)c(S(=O)(=O)NC(=O)C2(C)CCN2C(=O)Cc2ccc(-c3ccccc3)cc2)c1 (stereo not given) | 1 | nt | 0 | nt | nt | nt | nt | nt
Cc1ccc(-c2nn(-c3ccccc3)cc2CO)o1 | 9 | -2 | 33* | 73 | -4 | 10 | 76* | 54*
CCCC[n+]1c2ccccc2cc2ccccc21 | -17 | -158 | 11 | -6 | -1 | -4 | nt | nt
CC(C)(C)CNC(=O)c1cccc2c1C(=O)c1ccc(-c3cc4ccccc4o3)cc1S2(=O)=O | 5 | nt | 4 | -3 | 3 | -17 | nt | nt
COc1cccc2c3c(c(C)nc12)CC(C)O3 (stereo not given) | 4 | -2 | 40* | -6 | 0 | -9 | 106* | 75*
Cc1c(OC(C)C(=O)NCCN2CCOCC2)ccc2c3c(c(=O)oc12)CCC3 (stereo not given) | -1 | 2 | 25 | 4 | 1 | -7 | nt | nt
CCOC(=O)COc1ccc2c(c1)C(=O)CC(C)(C)O2 | 20 | -11 | 48* | 66 | 2 | -4 | 23 | 6 | GDH-TPI DR=2.9*
COc1ccc(NS(=O)(=O)c2cn(C)cn2)cc1Cl | -2 | -1 | 1 | 1 | -1 | 10 | nt | nt

Assay outcomes (PubChem)
